# Measurements reported in PubChem BioAssay (NCATS).
# Inconclusive results are not listed. Where a call stands in place of a potency, no number is given. Activity calls are given as the source filed them. The call rests on the fitted dose curve.
# Experiment: S16 Schwann cell PMP22 intronic element beta-lactamase assay (AID 624044); further: nearly all actives have a fitted effect of over 15% in size
# Conditions: S16 rat Schwann cells, PMP22 element beta-lactamase FRET, 24 h; series mostly up to 38.3 µM
# Summary of the method: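 Rat S16 Schwann cells with beta-Lac driven by a PMP22 intronic element, compound-treated 24 h at 37 °C. LiveBLAzer FRET B/G read: 460 nm normalized to potassium clavulanate vs DMSO; 535 nm FRET as viability; concentration-effect curves classified.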
# Potency means the concentration at half of the fitted maximal effect.
row,SMILES,Potency
1,Nc1nc(-c2ccccc2)c(Br)c(=O)[nH]1,inactive
2,COc1cc(C(=O)NCc2ccc(OCCN(C)C)cc2)cc(OC)c1OC,inactive
3,CN1CCC(OC(c2ccccc2)c2ccccc2)CC1,inactive
4,C[C@@H](O)[C@H]1C(=O)N2C(C(=O)O)=C(S[C@@H]3CN[C@H](CNS(N)(=O)=O)C3)[C@H](C)[C@H]12,inactive
5,COc1ccc(C(=O)c2ccccc2O)c(O)c1,inactive
6,CCCCN=C(N)N=C(N)N,inactive
7,CCCCc1cc2ccccc2c(OCCN(C)C)n1,inactive
8,NC(=O)C1(N2CCCCC2)CCN(CCCC(=O)c2ccc(F)cc2)CC1,inactive
9,CCC(CC)(CC(=O)Nc1cccc(/C=C/c2nc(C3CCC3)cs2)c1)C(=O)O,inactive
10,O=C(O)P(=O)(O)O,inactive
11,CCOc1ccccc1OCCN[C@H](C)Cc1ccc(OC)c(S(N)(=O)=O)c1,inactive
12,NS(=O)(=O)Cc1noc2ccccc12,inactive
13,C/C=C/C=N/NC(=O)c1ccncc1,inactive
14,Cc1ccccc1OCC(O)CO (stereo not drawn),inactive
15,O=C(c1ccc(F)cc1)C1CCN(CCn2c(=S)[nH]c3ccccc3c2=O)CC1,inactive
16,CCCCNc1ccc(C(=O)OCCOCCOCCOCCOCCOCCOCCOCCOCCOC)cc1,inactive
17,C#C[C@]1(O)CC[C@H]2[C@@H]3CCc4cc(OC)ccc4[C@H]3CC[C@@]21C,inactive

row,SMILES,Potency
1,COc1ccc(/C=N/NC(=O)c2ccncc2)cc1OC,inactive
2,Oc1ccc(Cl)cc1Cc1cc(Cl)ccc1O,inactive
3,COc1cc(N)c(Cl)cc1C(=O)NC1CCN(Cc2ccccc2)CC1,inactive
4,CCNC(=O)NCc1cccc(Cl)c1,inactive
5,CC(C)Nc1cccnc1N1CCN(C(=O)c2cc3cc(NS(C)(=O)=O)ccc3[nH]2)CC1,inactive
6,COc1ccc(-c2cc(C(F)F)nn2-c2ccc(S(N)(=O)=O)cc2)cc1F,inactive
7,CC(=O)Nc1ncc([N+](=O)[O-])s1,inactive
8,OC(C#CCN1CCCC1)(c1ccccc1)c1ccccc1,inactive
9,C#C[C@]1(O)CC[C@H]2[C@@H]3CCC4=CC(=O)CC[C@@H]4[C@H]3CC[C@@]21CC,inactive
10,O=C1C(CCS(=O)c2ccccc2)C(=O)N(c2ccccc2)N1c1ccccc1 (stereo not drawn),inactive
11,CC(=O)OC[C@H]1O[C@@H](n2ncc(=O)[nH]c2=O)[C@H](OC(C)=O)[C@@H]1OC(C)=O,9.99 µM (active)
12,Nc1nc(N)c(-c2ccccc2)s1,inactive
13,CC(=O)NO,inactive
14,Nc1ccc(S(=O)(=O)Nc2cnc3ccccc3n2)cc1,inactive
15,O=C(O)C(Cc1cc(I)c(O)c(I)c1)c1ccccc1 (stereo not drawn),inactive
16,Nc1ccc(S(=O)(=O)NCc2ccccc2)cc1,inactive
